A selection: hits, their analogues and other compounds. The true share with any hit is near 9.2%.
FLuc counter: firefly luciferase modulation, counter-screen for miR-21 project; P08659; purified FLuc, Km substrates, luminescence inhibition; Potency, µM (highest dose often 57.5 µM), inactives show at the highest dose activity change, negative = inhibition, actives largely listed as inhibitors; hit rate 6.9% among 360,000;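 also: plate controls were vehicle for no effect and reference inhibitor for full effect; nearly all actives have a fitted effect of over 55% in size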
Target sequence (P08659 whole entry, looked up): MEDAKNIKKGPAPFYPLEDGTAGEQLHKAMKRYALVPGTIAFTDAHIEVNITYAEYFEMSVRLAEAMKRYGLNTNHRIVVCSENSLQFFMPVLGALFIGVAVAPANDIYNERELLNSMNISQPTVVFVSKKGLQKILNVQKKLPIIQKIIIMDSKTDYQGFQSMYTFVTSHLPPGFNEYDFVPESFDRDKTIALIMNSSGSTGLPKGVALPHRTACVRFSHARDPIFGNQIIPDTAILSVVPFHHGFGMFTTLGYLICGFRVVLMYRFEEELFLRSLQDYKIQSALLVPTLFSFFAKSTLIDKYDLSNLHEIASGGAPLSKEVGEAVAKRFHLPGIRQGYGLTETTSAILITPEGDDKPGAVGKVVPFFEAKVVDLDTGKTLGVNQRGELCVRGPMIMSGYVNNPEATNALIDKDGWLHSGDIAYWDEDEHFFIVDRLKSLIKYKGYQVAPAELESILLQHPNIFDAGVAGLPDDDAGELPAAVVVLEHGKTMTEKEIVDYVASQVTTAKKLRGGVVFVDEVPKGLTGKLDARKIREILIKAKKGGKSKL
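Purified P. pyralis luciferase, 10 nM final, with Km-level 10 uM D-luciferin and 10 uM ATP in 50 mM Tris acetate pH 7.5, 10 mM Mg acetate, 0.01% Tween-20, 0.05% BSA; 6-point qHTS titration about 60 µM downward; luminescence read.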
ELG1 genotoxic: genotoxicity induction in ELG1-luciferase HEK293T cells; HEK293T ELG1-luciferase reporter, luminescence, 16 h; hit rate 1.3% among 330,000; Potency, µM (doses to about 46 µM), for inactives: at the highest dose activity change, positive = activation, most hits filed as activators; also: % of control where 0% means no effect; nearly all actives have a fitted effect of over 60% in size
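HEK293T cells expressing luciferase-tagged ELG1 were treated with compound or DMSO for 16 hr at 37°C. Luciferase activity was then read after 30 min with ONE-Glo at room temperature; rising signal flags genetic stress.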
ELG1 repair inh: ELG1-dependent DNA repair inhibition; HEK293T ELG1-luciferase reporter, luminescence, 16 h; DNA damage induced by 5-fluorouridine; Potency, µM (highest dose often 46.1 µM), for the others: top-dose activity change, negative = inhibition, actives largely listed as inhibitors; hit rate 2.3% among 330,000; AID 504467; also: % is scaled to controls: 0 for no effect and ±100 for the full control effect; nearly all actives have a fitted effect of over 55% in size
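In this reporter screen, reduction of luminescence relative to DMSO vehicle indicated activity. Compounds and 5-fluorouridine were added together to 2,000 cells per well, incubated for 16 hr at 37 °C, then developed with ONE-Glo.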
SMN2 splice enh: SMN2 splice variant enhancement | HEK293 SMN2-luciferase splicing reporter, luminescence, 30-36 h | Potency, µM (titrated, usually from 46.1 µM), inactives show top-dose activity change, positive = activation, most hits filed as activators | hit rate 2.8% among 210,000 | AID 1458; also: % of control where 0% means no effect; nearly all actives have a fitted effect of over 55% in size
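qHTS luciferase splicing reporter: luminescence rises when SMN2 exon 7 is included in transfected HEK293 cells. Compound exposure lasted 30-36 h at 37C, with 4.5 mM final sodium butyrate as control, followed by a ONE-Glo read.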
NPC1 promoter act: NPC1 promoter activation | Huh7 NPC1 promoter luciferase reporter, 24 h | hit rate 2.4% among 320,000 | AID 485313 | Potency, µM (doses to about 9.22 µM), inactives show at the highest dose activation, most hits filed as activators; also: % of control where 0% means no effect; nearly all actives have a fitted effect of over 60% in size
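Readout is luciferase luminescence, reflecting NPC1 promoter activation in stably transfected Huh7 cells after 24 h compound exposure at 37 °C in reduced-serum medium with 10% FBS.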
Rab9 promoter act: activators of Rab9 promoter; Huh7 Rab9 promoter-luciferase reporter, luminescence, 24 h; Potency, µM (highest dose often 9.22 µM), for inactives: top-dose activation, negative = inhibition, usual class: activators; AID 485297; hit rate 2.8% among 320,000; also: % of control where 0% means no effect; nearly all actives have a fitted effect of over 60% in size
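Stable Rab9-luc Huh7, 1500 cells/well, 2 h settle; cmpd in DMSO, 24 h, 37 °C/5% CO2; luciferase reagent 10 min RT; luminescence.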
* marks the source's active call; other numbers are inactive results; ? = inconclusive; . = no result given. Calls follow the shape of the dose curve; as a rule, active = well fitted curve in the direction sought with a large enough effect; inconclusive = small, poorly fitted or top-dose-only effect, or another doubt; inactive = no such curve, though single readings can be large; an effect the other way counts as inactive or inconclusive. Potency is read from the fitted curve at half-maximal effect.

SMILES	FLuc counter	ELG1 genotoxic	ELG1 repair inh	SMN2 splice enh	NPC1 promoter act	Rab9 promoter act
O=C(Nc1cccc(C(F)(F)F)c1)C1CCN(c2nnc(-n3cccc3)s2)CC1	3.2%	.	.	.	.	.
COc1cccc(NC(=O)Nc2ccc3c(c2)N(C)C(=O)CS3)c1	12µM*	-11.7%	?	14.0%	0.1%	-2.7%
CC(=O)c1ccc(N2CCN(C(=O)C3CCCN(c4ncnc5c4nc4n5CCCCC4)C3)CC2)cc1 (configuration not stated)	-3.2%	-10.9%	2.31µM*	.	-2.9%	-3.5%
CC1=NN(c2nc3ccccc3[nH]2)C(=O)/C1=C/N(C)C	2.13µM*	-9.7%	22.2%	.	1.78µM*	1.41µM*
CCOc1cccc2cc(-c3csc(NC(=O)CCC(=O)N4CCC(C)CC4)n3)c(=O)oc12	-1.6%	15.9%	17.1%	-21.3%	?	-0.1%
O=C(COCc1cc(-c2ccc3c(c2)OCO3)on1)Nc1cc(C(F)(F)F)ccc1Cl	-1.3%	.	.	.	.	.
COc1nc(Nc2ccc(C(C)C)cc2)nc(OC)n1	?	15.5%	?	?	24.7%	19.6%
O=C(CCS(=O)(=O)c1cccc2nonc12)Nc1c(F)cccc1F	-5.6%	.	.	-6.4%	.	.
Cc1ccnc(Nc2nc3ccccc3o2)n1	3.01µM*	1.16µM*	?	2.51µM*	?	0.398µM*
CC(C)n1nnc(-c2ccc(OCc3ccccc3F)cc2)n1	6.01µM*	?	?	.	2.82µM*	1.58µM*
O=C(N/N=C/C(Br)=C/c1ccccc1)c1ccccc1[N+](=O)[O-]	?	3.4%	6.6%	.	-3.2%	-0.3%
CCOc1ccc(/C=C2\CCc3ccccc3C2=O)cc1	0.301µM*	?	?	.	2.82µM*	1.12µM*
COc1ccc(OCc2cc(C(=O)NCC3CCOCC3)no2)c(Cl)c1	13.5µM*	?	?	.	?	?
COc1cccc(Nc2ncnc3sc(C)cc23)c1	16.9µM*	?	?	.	26.0%	?
Cc1ccc(Cl)cc1N1CCN(C(=O)c2cc(S(=O)(=O)N3CCCCCC3)cn2C)CC1	1.1%	.	.	.	.	.
O=C(Nc1ccc(Cl)cc1)Nc1nc(-c2ccccc2O)cs1	-4.8%	-0.1%	?	.	-1.6%	1.7%
CC(C)c1ccc(Nc2c(-c3ccc(N(C)C)cc3)nc3cnccn23)cc1	?	.	.	8.5%	.	.
Cc1sc(NC(=O)c2cccs2)nc1-c1ccccc1	10.7µM*	1.3%	?	.	25.1%	?
Cn1cccc1C(=O)OCC(=O)c1cc2ccccc2o1	12µM*	21.5%	?	5.3%	15.9%	11.1%
COc1ccc(OC)c(NC(=O)CCCc2nnc3n(C(C)C)c(=O)c4sccc4n23)c1	-0.9%	.	.	.	.	.
C=CCNC(=O)/C=C/c1cccs1	-1.0%	3.5%	?	13.0%	4.0%	-1.8%
CCCCn1c2c(c(=N)c3ccccc31)CCC2	0.2%	-10.0%	1.64µM*	.	-34.4%	-38.9%
COc1ccc(NC(=O)C2CCN(S(=O)(=O)c3cccc4cccnc34)CC2)cc1OC	1.2%	1.5%	?	21.9%	-1.0%	-2.2%
CN(C(=O)CSc1nnnn1-c1ccc(O)cc1)C1CCS(=O)(=O)C1 (configuration not stated)	-0.6%	3.0%	1.4%	3.8%	-3.3%	-4.0%
COC(=O)c1sccc1NC(=O)Nc1ccccc1C	3.9%	11.6%	9.4%	.	-7.4%	-5.9%
Cc1cc(S(=O)(=O)N(Cc2ccc(C(C)C)cc2)CC2CCCO2)ccc1-n1cnnn1 (configuration not stated)	4.5%	-20.9%	16.4µM*	-50.2%	-5.3%	-10.0%
O=c1c2ccccc2nc(N/N=C/c2c(O)ccc3ccccc23)n1O	1.9µM*	-0.3%	?	-74.2%	-20.5%	-30.5%

Screening data (PubChem BioAssay)
